Compound activity deposited in PubChem by National Center for Advancing Translational Sciences (NCATS).
Sampled rows, rich in hits. Any-hit rate of the full collection: about 9.9%.
IL-1B inflam inh = qHTS for Inhibitors of Inflammasome Signaling: IL-1-beta AlphaLISA Primary Screen; THP-1 LPS/ATP IL-1B secretion, AlphaLISA, 16 h; stronger effect = lower value; activity change, % at 57.5 µM; 4.7% of 360,000 active; AID 743279, 2014; in the data active = activity change below about -50%; inconclusive = mostly about -30% to -49%; also: % is scaled to controls: 0 for no effect and ±100 for the full control effect
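THP-1 cells pretreated 1 hr with compounds (up to 57.5 uM final), then stimulated with LPS (250 ng/mL final) plus ATP (1.25 mM final); secreted IL-1B measured by AlphaLISA after 16 hr, decreased signal indicating inhibition.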
KB-3-1 tox = qHTS assay for MDR1-selective chemotherapeutics: Primary screen using the parental adenocarcinoma cell KB-3-1. KB-3-1 viability, CellTiter-Glo ATP luminescence, 72 h. Potency, µM (titrated, usually from 46.1 µM), hits mostly cytotoxic. 1.4% of 400,000 active; also: potency is read from the fitted curve at half-maximal effect; % is scaled to controls: 0 for no effect and ±100 for the full control effect; nearly all actives have a fitted effect of over 60% in size
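Parental KB-3-1 adenocarcinoma cells in phenol-red-free DMEM with 10% FBS were pin-treated with compounds at several concentrations, incubated 72 h at 37 °C, and viability read by CellTiter-Glo luminescence; concentration-effect curves were fitted after normalization.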
KB-V1 cytotox = qHTS assay for MDR1-selective chemotherapeutics: Primary screen using the drug-selected MDR subline cells KB-V1. 3.4% of 400,000 active. Potency, µM (top dose mostly 46.1 µM), actives largely listed as cytotoxic. KB-V1 MDR cells viability, CellTiter-Glo, 72 h; also: potency is read from the fitted curve at half-maximal effect; % is scaled to controls: 0 for no effect and ±100 for the full control effect; nearly all actives have a fitted effect of over 60% in size
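Readout: CellTiter-Glo luminescence, 10 min after addition. Cells: KB-V1 MDR subline, 72 h at 37 degrees C with compound. Analysis: corrected, normalized data fitted to concentration-effect curves.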
MCF10A rereplic = A quantitative high throughput screen for small molecules that induce DNA re-replication in MCF 10a normal breast cells; MCF 10A DNA re-replication, Hoechst nuclear intensity, 48 h; Potency, µM (series often up to 46.1 µM), for inactives: at the highest dose activity, positive = re-replication, most hits filed as activators; 2.9% of 350,000 active; AID 624296, 2012; also: potency is read from the fitted curve at half-maximal effect; % of control where 0% means no effect; nearly all actives have a fitted effect of over 50% in size
SW480 rereplic = A quantitative high throughput screen for small molecules that induce DNA re-replication in SW480 colon adenocarcinoma cells; SW480 DNA re-replication, Hoechst DNA content imaging, 48 h; Potency, µM (doses to about 46.1 µM), without a hit: at the top dose re-replication activation, hits mostly activators; 1.8% of 340,000 active; AID 624297, 2012; also: potency is read from the fitted curve at half-maximal effect; % of control where 0% means no effect; nearly all actives have a fitted effect of over 55% in size
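Hoechst fluorescence of nuclei (405 nm excitation, 500-530 nm emission) measured by plate-scanning imager after 48 hr compound exposure at 37 C; re-replication scored as increased number of nuclei with elevated intensity.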
The depositor's hits bear a star; i = inactive; ? = inconclusive; . = no result shown; [ ] = another dose, or the depositor's remark. Unless noted, calls follow the shape of the dose curve; as a rule, active = well fitted curve in the direction sought with a large enough effect; inconclusive = small, poorly fitted or top-dose-only effect, or another doubt; inactive = no such curve, though single readings can be large; an effect the other way counts as inactive or inconclusive.

SMILES	IL-1B inflam inh	KB-3-1 tox	KB-V1 cytotox	MCF10A rereplic	SW480 rereplic
COCCCNCCCCOc1ccc(OCc2ccccc2)cc1	-17.7	i	i	?	19.1%
COc1cc2c(c(OC)c1OC)-c1ccc(SC)c(=O)cc1C(NC=O)CC2 (centres undefined)	29.7	0.0065µM*	0.291µM*	?	?
O=C1N(c2ccccc2)C[C@@H]2C[C@@H](c3cc4ccccc4o3)N3CCC[C@@]123	-103.0*	?	?	?	?
O=C(Nc1ccc2c(c1)OCO2)c1cccc(F)c1	-23.2	i	i	4.4%	3.7%[9.22 µM]
Cc1cc(NC(=O)CSc2nc(C(C)(C)C)nc3ccccc23)no1	0.0	i	?	?	?
CCC(C)Sc1cccc(-c2nc3cnccn3c2NC2CCCCC2)c1 (centres undefined)	0.0	?	?	18.4µM*	?
Cc1ccc(N=C2NC(=O)/C(=C/c3cccnc3)S2)c(C)c1	?	i	i	?	-2.6%
Nc1c(C(=O)NCc2ccco2)c2nc3ccccc3nc2n1CCc1ccc(F)cc1	-116.4*	i	16.4µM*	?	5.8µM*
Cc1ccc(-c2nnc(-c3cccc(NC(=O)c4cccs4)c3)o2)cc1	-3.1	i	11.6µM*	9.8%	-0.5%
C#CC1(N2CCCCC2)CCCCC1	3.4	i	i	.	.
O=C(C1CCCN(S(=O)(=O)c2cccc3nonc23)C1)N1CCN(c2cccc(Cl)c2)CC1 (centres undefined)	-52.5*	i	?	?	16.3%
OC(COCc1ccccc1)Cn1cnc2ccccc21 (centres undefined)	-1.7	i	16.4µM*	-0.3%	-14.5%
COc1cccc(CCNC(=O)CC2C(=O)NCCN2Cc2ccc(C)o2)c1 (centres undefined)	7.7	i	?	-1.5%	?
Cc1cc2cc(CN(CCN(C)C)C(=S)NCc3ccco3)c(=O)[nH]c2cc1C	-79.8*	i	i	20.5%	12.3%
O=C(c1ccco1)N1CCN(C(c2coc3ccc(Cl)cc3c2=O)c2nnnn2C2CCCC2)CC1 (centres undefined)	-14.3	i	i	1.1%	-1.8%
Cc1ccc(-n2nnnc2SCC(=O)NNC(=O)c2ccco2)c(C)c1	13.0	i	i	20.6µM*	-15.3%
COC(=O)c1ccc(CSc2nc3sc(C(=O)O)c(C)c3c(=O)[nH]2)cc1	-13.7	i	i	-1.3%	0.3%
Cc1ccc(C(=O)c2c(N)c(C(=O)Nc3cccc(C(F)(F)F)c3)c3ccccn23)cc1	.	i	i	.	.
O=c1c(Cl)c(N/N=C/c2ccc(Br)cc2)cnn1-c1ccccc1	-13.8	i	i	7.08µM*	?
CC(C)c1cc(C(=O)NCc2ccc(F)cc2)c(N)s1	-21.1	i	?	.	.
CNC1CCc2cc(OC)c(OC)c(OC)c2-c2ccc(OC)c(=O)cc21 (centres undefined)	.	.	.	0.075µM*	0.119µM*
N#CC1=C(SCc2ccccc2)NC(=O)CC1c1cccc(O)c1 (centres undefined)	-54.1*	i	?	-5.4%	-4.2%
O=C(CCS(=O)(=O)c1ccc(F)cc1)Nc1ccc(N2CCN(Cc3ccccc3)CC2)cc1	14.9	i	18.4µM*	8.3%	-0.5%
O=S1(=O)N[C@@H](Cc2ccccc2)COc2cc(N3CC[C@H](O)C3)ccc21	28.9	?	?	.	.
COc1ccc(CNC(=O)CSc2nc(-c3ccccc3)cc(-c3cccs3)c2C#N)cc1	32.8	i	i	13.0%	15.6%
SMILES	IL-1B inflam inh	KB-3-1 tox	KB-V1 cytotox	MCF10A rereplic	SW480 rereplic
O=C(COC(=O)CCN1C(=O)C2CC=CCC2C1=O)Nc1ccc([N+](=O)[O-])cc1 (centres undefined)	1.9	i	i	-1.9%	10.8%
Cc1ccc(-n2nnnc2-c2cnc(-c3cccnc3)nc2C(F)(F)F)cc1	-4.5	?	20.6µM*	5.8%	0.0%
S=C(Nc1ccc(Cl)cc1)NC1CCN(Cc2ccccc2)CC1	-94.0*	?	i	22.0%	?
O=C(COc1ccc(F)cc1Cl)Nc1cc(S(=O)(=O)N2CCOCC2)ccc1N1CCCCC1	-51.4*	?	?	?	26.4%
Cc1cc(/C=C2\SC(=S)N(C)C2=O)c(C)n1-c1ccccc1O	-83.7*	?	?	13µM*	11.6µM*
Cc1cc(S(=O)(=O)ON2C(=O)c3ccccc3C2=O)ccc1F	-16.2	?	i	?	8.0%
